Sampled rows, rich in hits. Any-hit rate of the full collection: about 3.8%.
Candida biofilm: kills Candida albicans biofilms; C. albicans biofilm + clotrimazole, Alamar Blue; inhibition, % at 6 µM; 85,000 tested, 0.14% active; AID 834;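 active means inhibition above 20%; inactive means inhibition below 20%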;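 further: preformed 24 hr biofilms exposed to compound for 48 hr; 0% = biofilm without compound and 100% = blank killed by clotrimazole plus chlorhexidine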
ERa coact pot: enhances coactivator binding to human estrogen receptor alpha; 86,000 tested, 1.3% active; TR-FRET ERalpha-LBD/SRC-Cy5 coactivator binding, 2 h; 100 = basal binding, no effect; coactivator binding (% of control), % at 25.6 µM; AID 639; in the data active means activity above about 200%;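 further: binding measured in presence of low estradiol as agonist stimulus; 0% = peptide alone without receptor and 100% = receptor with peptide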
Smad3 inh: blocks human Smad3 binding to FoxH1 peptide; P84022; TR-FRET Smad3/Dy647-FoxH1 peptide binding, europium anti-His; inhibition, % at 25 µM; 88,000 tested, 0.29% active;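 active means compounds that reduce the energy-transfer binding signal between the protein and its labelled peptide by more than half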;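 further: 0% = Smad3 plus labelled peptide maximal FRET and 100% = peptide-only background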
ERb SRC1 inh: blocks coactivator binding to human estrogen receptor beta | Q92731 | TR-FRET ER-beta LBD / SRC1-Cy5 peptide binding; receptor agonist-loaded with 1 µM estradiol | inhibition, % at 25.6 µM | 86,000 tested, 1.3% active | AID 633;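 active means compounds whose percent inhibition of the receptor-coactivator binding signal exceeds about 50% in the single-dose screen, limit read from the data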;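 further: 0% = receptor plus peptide wells without compound and 100% = peptide-only wells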
Target sequence (Q92731 whole entry, looked up, the tested form may be a part): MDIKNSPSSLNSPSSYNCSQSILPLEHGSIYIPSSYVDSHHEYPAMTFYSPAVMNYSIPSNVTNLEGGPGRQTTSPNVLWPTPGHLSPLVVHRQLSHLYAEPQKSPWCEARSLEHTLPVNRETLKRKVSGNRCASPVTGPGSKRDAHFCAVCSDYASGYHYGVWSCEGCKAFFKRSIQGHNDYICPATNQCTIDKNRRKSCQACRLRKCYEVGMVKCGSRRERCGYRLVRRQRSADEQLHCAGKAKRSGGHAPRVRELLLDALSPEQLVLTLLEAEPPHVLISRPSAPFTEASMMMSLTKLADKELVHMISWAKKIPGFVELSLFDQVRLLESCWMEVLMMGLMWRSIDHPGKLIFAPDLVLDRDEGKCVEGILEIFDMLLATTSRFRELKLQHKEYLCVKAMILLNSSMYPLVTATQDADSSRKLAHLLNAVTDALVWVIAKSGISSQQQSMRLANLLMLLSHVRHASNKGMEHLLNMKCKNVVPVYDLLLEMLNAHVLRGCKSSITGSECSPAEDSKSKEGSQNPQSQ
ERa SRC1 inh: blocks coactivator binding to human estrogen receptor alpha | P03372 | TR-FRET ER-alpha LBD / SRC-1 peptide, estradiol-bound | inhibition, % at 25.6 µM | 86,000 tested, 1.7% active | AID 629; in the data active means inhibition above about 50%;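 further: 0% = receptor plus peptide control and 100% = peptide only without receptor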
Active calls of the source: *; nt = no result given; [ ] = another dose, or the depositor's remark.

SMILES	Candida biofilm	ERa coact pot	Smad3 inh	ERb SRC1 inh	ERa SRC1 inh
COc1ccc(NC(=O)NS(=O)(=O)c2ccc(C)cc2)c(OC)c1	2	92	9	18	5
N[C@@H](Cc1[nH]nc2ccccc12)C(=O)O	nt	nt	-4	nt	nt
Cc1ccc(OCC(=O)Nc2ccc(-c3nc4ncccc4o3)cc2)c(C)c1	3	157	9	45	51*[fluorescence artefact?]
NC(N)=NC(N)=Nc1ccc(S(N)(=O)=O)cc1	nt	nt	-6	nt	nt
COCc1c(C(=O)N2CCN(c3ccc(C(F)(F)F)cn3)CC2)oc2ccccc12	2	85	1	-10	-2
NC(=O)NCCS[C@H]1CCCC[C@@H]1O	nt	nt	12	nt	nt
CC(=O)Nc1ccc(N=Cc2nc(-c3ccc(C)cc3)oc2O)cc1	3	61	37	51*	81*
O=c1c2c3c(sc2nc2sc(C4CC4)nn12)CCCC3	5	234*	-9	12	11
CC(C)c1cc(N2CCN(C(=O)c3ccco3)CC2)n2c(nc3ccccc32)c1C#N	5	112	-7	-4	-4
O=C(O)CSc1nnnn1-c1ccccc1	4	113	1	-5	-3
O=C(Nc1nc(-c2ccncc2)cs1)c1ccc(S(=O)(=O)N2CCOCC2)cc1	4	239*	5	-10	-1
COc1ccc(NC(=O)c2ccco2)cc1N	0	50	11	61*	55*
O=C(CSC1=NCCN1)Nc1ccccc1	nt	nt	5	nt	nt
CN(C1CCCCC1)S(=O)(=O)c1ccccc1	7	110	9	-10	1
CCOc1ccc(-n2c(Cc3cc(=O)[nH]c(=O)[nH]3)nnc2SCC(=O)OC)cc1	2	89	1	-14	-1
Cc1sc2nc(SCC(=O)Nc3c(C)n(C)n(-c4ccccc4)c3=O)n(C)c(=O)c2c1C	10	24	6	62*[fluorescence artefact?]	70*[fluorescence artefact?]
Cc1ccc(-c2csc3nnc(SCc4csc(C)n4)n23)cc1	12	365*[fluorescence artefact?]	10	0	1
O=c1c2c3c(sc2n(CCN2CCCC2)c(=O)n1Cc1ccco1)CCCCC3	9	115	0	-12	-2
CSc1nc2c(c(=O)[nH]1)C(c1cccs1)C1=C(CCCC1=O)N2 (centres undefined)	2	74	0	56*	44
CN(C)CN1C(=O)S/C(=C2\C(=O)N(CN(C)C)c3ccccc32)C1=O	nt	nt	15	nt	nt
COc1nc(N)nc2c1ncn2[C@@H]1C[C@H](O)[C@@H](CO)O1	nt	nt	-3	nt	nt
O=C1Nc2ccc(S(=O)(=O)NCc3ccco3)c3cccc1c23	10	48	2	58*[fluorescence artefact?]	44
N#CCCSC(=S)[C@@H]1CCCC1=N	nt	nt	1	nt	nt
CCOC(=O)C1=C(O)/C(=C/c2ccc(CNC(=O)C(=O)Nc3ccc(C)cc3)o2)N=C1C	1	110	8	47	55*[fluorescence artefact?]
CCOC(=O)c1c(N)sn(-c2ccccc2)c1=S	8	590*[fluorescence artefact?]	-3	-2	-5
SMILES	Candida biofilm	ERa coact pot	Smad3 inh	ERb SRC1 inh	ERa SRC1 inh
CC(=O)N1C(=O)C(=C2C=C(C)OC(C)=C2)c2ccccc21	-3	119	9	-2	-11
C[C@@H]1CCCN(C[C@@H](O)CN2CCCc3ccccc32)C1	nt	nt	-7	nt	nt
Cc1ccc(C)c(NC(=O)CSc2nnc(-c3ccco3)o2)c1	4	101	3	-2	-4
CCN1C(=O)CC(C(=O)NC)SC1=Nc1cc(Cl)c(O)c(Cl)c1 (centres undefined)	10	81	-22	50*[fluorescence artefact?]	31
Cc1ccc(O)c(C2=Nc3ccccc3N=C(c3ccco3)C2)c1	8	228*[fluorescence artefact?]	41	41	34
Cc1ccc(-n2nc(C)c3c(-c4cccs4)c(C#N)c(N)nc32)cc1	3	210*[fluorescence artefact?]	6	19	10
C[N+](C)(C)c1nc(N)nc2c1ncn2[C@H]1O[C@@H](CO)[C@H](O)[C@H]1O	nt	nt	-2	nt	nt
Cc1cc(C)n(-c2nc(N(c3ccccc3)c3ccccc3)nc(-n3nc(C)cc3C)n2)n1	3	129	1	13	33
Cc1ccccc1Cn1c(CN2CCc3ccccc3C2)nc2c1c(=O)n(C)c(=O)n2C	7	109	2	97*[fluorescence artefact?]	3
COc1ccc(-c2coc3c(CN4CCCCC4)c(O)c(CN4CCCCC4)c(O)c3c2=O)cc1	9	79	4	35	67*[fluorescence artefact?]
COc1ccc(NS(=O)(=O)c2ccc(C)c(C(=O)O)c2)cc1	4	96	5	20	14
COc1ccccc1OCCC(=O)OCC(=O)Nc1ncc(Cl)cc1Cl	8	48	21	40	54*[fluorescence artefact?]
O=C(CCSc1nnc(-c2ccncc2)o1)Nc1ccccc1Cl	8	105	6	1	-1
CN(C)c1ccc(C(=O)Nc2nnc(-c3ccc(Cl)cc3)o2)cc1	17	178	-57	56*[fluorescence artefact?]	64*[fluorescence artefact?]
CCOC(=O)c1sc(=NC(=O)c2ccc(OC)c(OC)c2)n(C)c1C	-5	429*[fluorescence artefact?]	-126	29	-54
CCCCn1cnc2c(SC)ncnc21	nt	nt	1	nt	nt
CCOC(=O)c1[nH]c(C)c(C(=O)N2CCOCC2)c1C	0	111	-7	-2	-2
Cc1cc(C)c2nc(SCC(=O)N3CC(=O)Nc4ccccc43)c(C#N)cc2c1	10	461*[fluorescence artefact?]	6	33	28
COc1ccc(S(=O)(=O)N(C)CC(=O)N2CCN(Cc3ccccc3)CC2)cc1C	-2	103	6	15	-1
COc1ccccc1OC(C)C(=O)Nc1nc(-c2ccc(S(=O)(=O)N3CCOCC3)cc2)cs1 (centres undefined)	3	263*[fluorescence artefact?]	-2	8	1
Nc1nc(N)nc(CC(=O)O)n1	nt	nt	1	nt	nt
Cc1cc2cc3c(cc2nc1SCC(=O)N1c2ccccc2CC1C)OCO3 (centres undefined)	5	162	-2	48	51*[fluorescence artefact?]
CC(C)(C)c1ccc(O)c(CN(Cc2cc(C(C)(C)C)ccc2O)c2ccccc2)c1	nt	nt	43	nt	nt
Cc1ccccc1NC(=O)CSc1nc2c(c(-c3ccco3)c1C#N)CCCC2	-5	290*[fluorescence artefact?]	8	16	24
CCc1nnc(NC(=O)CSc2nnc3scc(-c4ccc(C)cc4)n23)s1	-2	106	-1	3	1
SMILES	Candida biofilm	ERa coact pot	Smad3 inh	ERb SRC1 inh	ERa SRC1 inh
O=S(=O)(NCc1cn2ccsc2n1)c1ccc2c(c1)OCCO2	-4	126	-1	7	-2
NCCNC(=S)S	nt	nt	57*	nt	nt
COc1cc2c(cc1OC)CN(Cc1nc3ccsc3c(=O)[nH]1)CC2	1	59	9	49	53*[fluorescence artefact?]
CCOC(=O)[C@]1(CC(=O)O)CCCC1=O	nt	nt	10	nt	nt
C[C@@]12CC[C@H]3c4ccc(O)cc4CC[C@@H]3[C@H]1C/C(=N\O)[C@H]2O	nt	nt	20	nt	nt
CCOc1ccc(NC(=O)CCCc2cc(-c3ccc(OCC)cc3)on2)cc1	3	204*	0	18	25
CCC(C)(C)n1nnnc1C(c1cc2ccc(OC)cc2[nH]c1=O)N1CCc2ccccc21 (centres undefined)	-2	256*	-5	6	19
O=[N+]([O-])c1ccc(CSCc2ccc(Cl)cc2)cc1	nt	nt	4	nt	nt

Assay outcomes as filed in PubChem BioAssay.
